# Most compounds without a hit are left out; they make up all but 2.7% or so of the library.
# Coupling enz = qHTS Assay for Inhibitors of Fructose-1,6-bisphosphate Aldolase from Giardia Lamblia: Coupling assay counterscreen | coupling enzyme system counterscreen, AmpLite Red fluorescence | activity change, negative = inhibition, % at 58.2 µM, hits read low | hit rate 0.67% among 290,000 | AID 2472, 2010; in the data active = activity change below about -30%
#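 Counterscreen lacking aldolase: glyceraldehyde-3-phosphate coupling-enzyme reagent preincubated 10 min at RT with compound (at 57.5 uM final), then substrate/coupling system with AmpLite Red added; fluorescence read at 525/598 nm after 20 min RT.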
# Tau ThT inhib = qHTS for Inhibitors of Tau Fibril Formation, Thioflavin T Binding; Microtubule-associated protein tau (Homo sapiens), P10636; recombinant tau K18 P301L, heparin-induced fibrillization, ThT fluorescence; Potency, µM (series often up to 57.4 µM), for the others: at the top dose activity, negative = inhibition, hits mostly inhibitors; hit rate 2.1% among 270,000; also: potency is read from the fitted curve at half-maximal effect; nearly all actives have a fitted effect of over 55% in size
# Target sequence (P10636 561-689 P618L limits assumed): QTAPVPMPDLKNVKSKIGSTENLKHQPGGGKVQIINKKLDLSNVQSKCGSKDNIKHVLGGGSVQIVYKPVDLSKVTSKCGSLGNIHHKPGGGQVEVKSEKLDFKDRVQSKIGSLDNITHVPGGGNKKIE
#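 In this qHTS, human K18 P301L tau is incubated with compound and heparin for 6 hr at 37 C, and Thioflavin T fluorescence then reports fibril load.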
# Tau fibril FP = qHTS for Inhibitors of Tau Fibril Formation, Fluorescence Polarization. K18 P301L tau heparin fibrillization, Alexa594 FP, 6 h. AID 1468, 2008. Microtubule-associated protein tau (Homo sapiens), P10636. Potency, µM (titrated, usually from 57.7 µM), without a hit: top-dose activity, negative = inhibition, usual class: inhibitors. hit rate 0.39% among 280,000; also: potency is read from the fitted curve at half-maximal effect; nearly all actives have a fitted effect of over 55% in size
#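 Steps: dispense K18 P301L tau (15 uM plus 0.24 uM Alexa 594 tracer, final) in pH 7 sodium acetate; add compound; add heparin (20 uM final); incubate 6 hr, 37 C; add ThT (30 uM final); after 1 hr ambient, read FP.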
# Tau fluor cs = Counterscreen qHTS for Inhibitors of Tau Fibril Formation, Fluorescence Polarization; hit rate 0.93% among 280,000; Potency, µM (highest dose often 57.7 µM), inactives show top-dose activity change, negative = decrease; tau K18 P301L Alexa594 fluorescence, heparin fibrillization; AID 1463, 2008; also: potency is read from the fitted curve at half-maximal effect; nearly all actives have a fitted effect of over 55% in size
#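 Human tau K18 P301L (15 uM unlabeled, 0.24 uM Alexa 594-labeled) in 100 mM sodium acetate pH 7 with 20 uM heparin, 6 hr at 37 C. ThT 30 uM added, 1 hr ambient; Alexa 594 FP and total fluorescence read at 555/632 nm.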
# Starred values were filed as active, the others as inactive; ? = inconclusive; · = no result given; ! = a repeat was not active; [ ] = remark or other dose. Unless noted, calls follow the shape of the dose curve; as a rule, active = well fitted curve in the direction sought with a large enough effect; inconclusive = small, poorly fitted or top-dose-only effect, or another doubt; inactive = no such curve, though single readings can be large; an effect the other way counts as inactive or inconclusive. % is scaled to controls: 0 for no effect and ±100 for the full control effect.
SMILES,Coupling enz,Tau ThT inhib,Tau fibril FP,Tau fluor cs
CCC(C(=O)O)N1C(=O)/C(=C/c2cccn2C)SC1=S (configuration not stated),16.2,12.6µM*,7.4%,-0.6%
O=C(NCc1ccccc1)c1c[nH]c2ccc(F)cc2c1=O,0.1,·,·,·
CCN(CC)S(=O)(=O)c1cccc(NC(=O)C2SC(=Nc3ccc(C)cc3C)C(C(=O)NCC3CCCO3)=C2N)c1 (configuration not stated),-0.7,-14.4%,?,12.6µM*[quencher]
COc1ccc(/C=C/C(=O)Nc2ccc3nc(N4CCC(C)CC4)cc(C)c3c2)cc1,·,?,13.1%,3.98µM*[quencher]
CC(=O)c1ccc(NC(=O)c2ccc3c(c2)nnn3C2CCCC2)cc1,·,-6.9%,-7.7%,-0.8%
COC(=O)c1c(Oc2ccc(Br)cc2)nnc(-c2ccccc2)c1-c1ccccc1,·,-10.8%,-9.4%,-18.7%
Cn1cc([N+](=O)[O-])c(C(=O)Nc2nc(-c3ccc(Cl)cc3)cs2)n1,-3.0,?,7.0%,12.6µM*[quencher]
COc1ccc(N2CCC(CNC(=O)Nc3ccc(OC)cc3OC)C2)cc1 (configuration not stated),-30.6*,14.1µM*,-5.6%,?
C=C/C1=C/Cc2ccccc2C(C[N+](=O)[O-])C(C(=O)OC)(C(=O)OC)C1 (configuration not stated),1.9,-11.9%[11.5 µM],0.1%[11.6 µM],-8.6%[11.6 µM]
Cc1nc2ncccn2c1-c1csc(Nc2ccc(O)cc2)n1,-2.1,10µM*,6.8%,?
CC(=O)OCCn1c2nc(=O)[nH]c(=O)c-2nc2cc(C)c(C)cc21,-19.5,?,-11.5%,-8.2%
Cc1ccc(-n2c(=O)c3ccc(C(=O)NCc4ccccc4Cl)cc3n(Cc3cccc(F)c3)c2=O)cc1,·,9.4%,-15.1%,-6.4%
COC(=O)CCc1sc(Nc2ccccc2)nc1-c1ccc(OC)cc1,-0.2,?,12.8%,15.8µM*[quencher]
CC(=O)N1CCN(c2ccc(NC(=O)c3ccc([N+](=O)[O-])cc3)cc2)CC1,0.3,·,·,·
CCOC(=O)c1c(NC(=O)COc2ccc(Cl)cc2Cl)sc2c1CCCCC2,·,4.1%,-0.3%,0.9%
Cc1ccc2[nH]c(C)c(/C=N/Nc3nc4ccccc4s3)c2c1,-2.5,14.1µM*,?,10µM*[quencher]
CC(C)C(=O)Nc1ccc(NC(=O)c2cccs2)cn1,-43.5*,-10.3%,-2.3%,-1.7%
COc1ccccc1NC(=O)CCCCC(=O)Nc1ccccc1OC,-0.4,·,·,·
O=C(Nc1ccc(F)cc1C(F)(F)F)C1CCN(c2ncccn2)CC1,·,-2.0%,3.2%,-2.0%
Cc1cc(C)cc(OC(=O)CS(=O)c2ccc(C(F)(F)F)cc2[N+](=O)[O-])c1 (configuration not stated),-27.2,12.6µM*,?,?
CCCSc1cc(NCCOC(=O)CCC)c([N+](=O)[O-])c2nonc12,-2.8,?,9.1%,?
O=C(Nc1ccc(-c2csc(Nc3ccc(Cl)cc3)n2)cc1)c1cccc(C(F)(F)F)c1,-2.7,?,3.6%,3.98µM*[quencher]
CC(=O)Nc1ccc(Nc2cc(C)nc3c(-c4ccccc4)cnn23)cc1,0.6,?,14.3%,15.8µM*[quencher]
CC1=Nc2nc(N3CCCCC3)c(C#N)c3c4c(nc(c23)N1)N(c1ccc(C(C)C)cc1)C(=O)C4,0.0,12.6µM*,?,-29.9%
COc1ccc2c(c1)Cc1sc(NC(=O)c3cccc(C)c3)nc1-2,·,12.6µM*,-18.3%,15.8µM*[quencher]
SMILES,Coupling enz,Tau ThT inhib,Tau fibril FP,Tau fluor cs
COc1ccc(N=Nc2cc(C)ccc2O)cc1,0.7,15.8µM*,11.5%,?
C=CCN1C(=O)/C(=C\C=C2\N(C)c3ccccc3C2(C)C)SC1=S,4.7,?,-7.5%,16.8%
O=C(C[n+]1ccccc1)N/N=C/c1ccc(F)cc1,0.3,-2.2%,3.6%,2.8%
COc1cc(=O)n(C)c2cc(N(C)C)ccc12,-31.2*,-16.0%,5.3%,0.2%
COc1ccc(C2C(C(C)=O)=C(C)N=c3s/c(=C\c4cc(C)n(C)c4C)c(=O)n32)c(OC)c1 (configuration not stated),-13.5,?,4.8%,?
CCOC(=O)c1c(N)sn(-c2ccccc2)c1=S,1.0,-10.1%,-3.8%,-9.7%
Cc1cc(SCC(=O)N/N=C/c2ccc(O)c(O)c2)c(C)cc1Br,0.7,?,18.0%,14.1µM*[quencher]
CC(C)CCNC(=O)c1cnc2sc(N3CCCCC3)nn2c1=O,·,-3.1%,-6.4%,-3.6%
Nc1c(S(=O)(=O)c2cccc(Cl)c2)c2nc3ccccc3nc2n1/N=C/c1ccc(O)c(O)c1,-5.2,?,?,5.62µM*[quencher]
Oc1ccc(C=Nc2ccc(N3CCOCC3)cc2)c(O)c1,-12.6,15.8µM*,?,?
COc1cccc(C(=O)Nc2nc3nc(C)c(C)c(=O)n3[nH]2)c1,·,-12.4%,-2.6%,0.7%
CCCCn1c(SCC(=O)NCc2ccccc2)nc2ccc(N3CCOCC3)cc2c1=O,-37.5*,-13.5%,8.2%,-8.9%
CC(C)C1Nc2ccc(S(N)(=O)=O)cc2C2C=CCC21 (configuration not stated),-4.2,20µM*,?,?
COc1cc(NC(=O)c2ccco2)c(OC)cc1NC(=O)Nc1cccc(Cl)c1,-0.1,?,9.1%,12.6µM*[quencher]
COc1ccc2c(c1)c1c(c(=O)n(-c3cc(Cl)ccc3C)c(=O)n1CC(=O)N1CCCC1)n2C,·,0.2%,-0.6%,-1.8%
Brc1ccc(-c2csc(N/N=C/c3ccco3)n2)cc1,-1.5,15.8µM*,-13.0%,17.8µM*[quencher]
